# Screening data deposited in PubChem BioAssay by National Center for Advancing Translational Sciences (NCATS).
# An excerpt weighted towards active compounds, which were near 5.7% of everything screened.
# TGFb SMAD3 inh: qHTS for Inhibitors of TGF-b | HepG2 CAGA-GFP TGF-b/SMAD3 reporter, GFP fluorescence, 18 h; TGF-beta stimulated, 500 pg/mL final | Potency, µM (highest dose often 46.1 µM), inactives show at the top dose activity, negative = inhibition, usual class: inhibitors | 410,000 compounds, 1.2% hits | AID 588855, 2011; note: potency is the fitted concentration of half-maximal effect; % is set by controls: 0 for no effect and ±100 for the full control effect; nearly all actives have a fitted effect of over 65% in size
#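 TGF-beta reporter screen: HEPG2 CAGA-GFP, 1% FBS, 500 pg/mL TGF-beta final, 18 h; per-cell GFP summed per well; curves fitted and categorized by class.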
# ATXN2 expr inh: Primary qHTS for Inhibitors of ATXN expression. AID 1745845, 2022. HEK-293 ATXN2-luciferase reporter, luminescence, 24 h. 360,000 compounds, 0.72% hits. Potency, µM (highest dose often 57 µM), inactives show top-dose activity change, negative = inhibition, hits mostly inhibitors; note: potency is the fitted concentration of half-maximal effect; % is set by controls: 0 for no effect and ±100 for the full control effect; nearly all actives have a fitted effect of over 55% in size
#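 ATXN2-luciferase reporter cells (luciferase flanked by upstream and downstream ATXN2 gene portions) were treated 24 h at 37 °C with compounds at up to 57 uM. SteadyGlo luminescence gave expression; GF-AFC fluorescence gave viability.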
# HepG2 tox: qHTS for Inhibitors of TGF-b: Cytotox Counterscreen; HepG2 CAGA-GFP viability, ATP luminescence, 18 h; Potency, µM (highest dose often 46.1 µM), for the others: at the highest dose activity change, negative = cytotoxicity, hits mostly cytotoxic; 410,000 compounds, 0.76% hits; note: potency is the fitted concentration of half-maximal effect
#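 CellTiter-Glo luminescence gave cytotoxicity after 18 hours at 37 degrees C. The cells were HepG2 CAGA-GFP in 1% FBS DMEM, stimulated with 500 pg/mL TGF-beta after compound addition. %Activity was normalised to no-cell wells (complete cell-killing) and DMSO (no toxicity), and curves were fitted and classified.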
# ATXN viability: Viability Counterscreen for Primary qHTS for Inhibitors of ATXN expression. S2 cells (HEK-293 line with an ATXN2-luciferase reporter) viability, CellTiter-Fluor protease fluorescence, 24 h. 400,000 compounds, 0.49% hits. Potency, µM (doses to about 56.7 µM), usual class: cytotoxic. AID 651635, 2014; note: potency is the fitted concentration of half-maximal effect; nearly all actives have a fitted effect of over 40% in size
# IL1B secr inh: qHTS for Inhibitors of Inflammasome Signaling: IL-1-beta AlphaLISA Primary Screen; THP-1 LPS/ATP IL-1B secretion, AlphaLISA, 16 h; hits give low values; activity change, % at 57.5 µM; 360,000 compounds, 4.7% hits; AID 743279, 2014; in the data active = activity change below about -50%; inconclusive = mostly about -30% to -49%; note: % is set by controls: 0 for no effect and ±100 for the full control effect
#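 THP-1 cells pretreated 1 hr with compounds (up to 57.5 uM final), then stimulated with LPS (250 ng/mL final) plus ATP (1.25 mM final); secreted IL-1B measured by AlphaLISA after 16 hr, decreased signal indicating inhibition.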
# An asterisk follows results filed as active; i = inactive; ? = inconclusive; . = no result shown; [ ] = remark or other dose. Unless noted, calls come from the whole dose curve; as a rule, active = well fitted curve in the direction sought with a large enough effect; inconclusive = small, poorly fitted or top-dose-only effect, or another doubt; inactive = no such curve, though single readings can be large; an effect the other way counts as inactive or inconclusive.
SMILES,TGFb SMAD3 inh,ATXN2 expr inh,HepG2 tox,ATXN viability,IL1B secr inh
CCN1CCN(Cc2ccc(NC(=O)c3ccc(C)c(NC(=O)c4cc(-c5ccc(Br)cc5)n[nH]4)c3)cc2C(F)(F)F)CC1,?,31.6µM*,-96.4%,25.1µM*,-57.5*
Cc1ccc(N2C(=O)C(Cl)=C(N3CCOCC3)C2=O)cc1Cl,-1.9%,-7.3%,4.4%,i,-70.0*
Cc1ccc(C(=O)N(Cc2nnc(-c3ccccc3Cl)o2)C2CC2)o1,-3.5%,.,10µM*,i,-9.7
O=C(/C=C/c1ccccc1Cl)N(Cc1ccc(Cl)cc1)C1CCS(=O)(=O)C1 (stereo unspecified),-36.5%,-14.4%,6.9%,?,-57.2*
COCc1ccc(CN2CCC(C(=O)Nc3cccc(-c4cccc(Cl)c4)c3)CC2)o1,?,?,-95.7%,?,-96.7*
COc1cc(-c2nc3ccc(Cl)cn3c2Nc2ccc3c(c2)OCO3)ccc1O,?,?,-64.7%,17.8µM*,.
Cc1ccccc1OCC(=O)Nc1cc(C)c(O)c(-c2nc3ccccc3o2)c1,18.9%,.,-14.9%,.,.
CC(C)C(C)C=CC(C)C1CCC2C3=CC=C4CC(O)CCC4(C)C3CCC21C (stereo unspecified),.,3.7%,.,.,.
O=C(CS(=O)c1ccc(C(F)(F)F)cc1[N+](=O)[O-])Oc1ccccc1 (stereo unspecified),?,?,3.55µM*,?,-114.1*
Brc1cc(-c2ccccc2)nc(-c2ccccc2)n1,-9.4%,?,-164.5%,.,-84.3*
CCOc1ccccc1NC(=O)CCc1c(C)nc2c(c(C)nn2-c2ccccc2)c1C,4.2%,3.3%,0.4%,i,.
Cc1cc(C(=O)CSc2nc(N)cc(N)n2)c(C)n1CCc1ccc(F)cc1,?,-28.9%,-35.8%,?,-66.2*
CCOC(=O)[C@]12CCCC=C1N(Cc1ccc3c(c1)OCO3)C(=O)[C@H](CC(=O)NCCCCc1ccccc1)C2,.,?,.,?,-63.0*
O=C(/C=C/c1ccc(F)cc1)c1cc(Br)ccc1O,-19.9%,18.0%,-32.2%,i,-56.8*
COc1ccccc1CCCNC(=O)C1CCC(=O)N(CCc2ccc(Cl)cc2)C1 (stereo unspecified),-15.5%,-2.8%,-48.0%,i,-51.3*
O=c1[nH]nc(OCCCc2ccc(Cl)cc2)c(NCc2cccnc2)c1Br,.,24.3µM*,.,.,.
CCN(c1cc(C)cc(C)c1)S(=O)(=O)c1nnc(NC(=O)C2CCCCC2)s1,-19.2%,.,-0.1%,.,.
Cc1[nH]c2ccccc2c1C(C[N+](=O)[O-])c1cccs1 (stereo unspecified),-18.1%,.,1.8%,i,-95.9*
CCn1c(C)nnc1SCC(=O)Nc1ccc(OC)cc1,-5.5%,.,6.31µM*,i,0.5
O=S(=O)(Nc1c(Br)cc(Br)c2cccnc12)C1CC1,-0.5%,.,-26.1%,.,.
COc1ccc2c(CNCCc3ccc(SC)cc3)c(C(=O)O)n(Cc3ccc(F)cc3)c2c1,?,?,-107.0%,?,.
Cc1ccc(C)c(NC(=O)Cn2c(=O)n(Cc3ccco3)c(=O)c3oc4ccccc4c32)c1,-0.1%,12.5%,-50.6%,i,.
CS(=O)(=O)N1N=C(c2cccs2)CC1c1ccccc1O (stereo unspecified),1.3%,-0.4%[11.3 µM],-23.2%,i,-3.6
C=C1C=C(C(F)F)n2ncc(C(=O)Nc3ccc(N(CC)CC)cc3)c2N1,21.0%,.,7.8%,.,.
Cc1ccc(F)c([C@H]2C3C=CCC(c4ccccc4)C3C(=O)N2Cc2ccccc2)c1 (stereo partly specified),17.8µM*,-20.8%,-48.0%,?,-13.3
SMILES,TGFb SMAD3 inh,ATXN2 expr inh,HepG2 tox,ATXN viability,IL1B secr inh
COC(=O)C(NC(=O)c1ccco1)(Nc1cc(C)ccn1)C(F)(F)F (stereo unspecified),14.4%,3.1%,3.16µM*,i,8.8
CCOC(=O)c1c(NC(=O)C[n+]2ccc(Cc3ccccc3)cc2)sc(C)c1C,3.6%,?,-4.0%,i,-73.5*
COc1ccccc1NS(=O)(=O)c1cc(C(=O)NCc2ccco2)ccc1C,-2.9%,1.2%,3.8%,i,-63.3*
CCOC(=O)c1c(NC(=O)COc2ccccc2C#N)sc2c1CC(C)(C)NC2(C)C,?,?,-33.7%,?,1.7
C#CCOCCOCCOCCNc1nc(N2CCN(C(=O)CCCCCCCCCCNC(=O)[C@@H](CCC(=O)O)n3cc(CCCCCN)nn3)CC2)nc(N2CCN(C(=O)CCCCCCCCCCNC(=O)[C@H](CCCCN)n3cc(C[C@@H](C)CC)nn3)CC2)n1,?,-12.1%,-80.7%,.,?
CC1=[N+](C)c2ccc3ccccc3c2C1(C)C,6.31µM*,?,-75.0%,i,-15.1
Cc1ccc(-c2noc(CCC(=O)NCCN3CCN(Cc4ccccc4)CC3)n2)cc1,22.5%,-23.8%,1.26µM*,i,-29.5
N#CC[n+]1cc(-c2ccc(Cl)cc2)n2c1CCC2,-6.1%,-9.7%,0.7%,i,16.8
CC(Oc1ccccc1F)C(=O)NNC(=O)CC(C)c1ccccc1 (stereo unspecified),-16.4%,6.8%,0.891µM*,i,0.3
CCOC(=O)C1(CCOc2ccccc2)CCN(Cc2cc(OC)ccc2OC)CC1,?,.,-55.3%,?,-7.3
O=C(NCCCN1CCN(c2ccccc2F)CC1)c1ccc2nc(N3CCCCC3)sc2c1,-10.1%,34.1%,-23.3%,i,.
Cc1ccccc1Nc1c(-c2ccncc2)nc2ccc(Cl)cn12,15.8µM*,-4.3%,17.8µM*,?,-51.9*
COc1ccc(CNc2ccc3cc(S(=O)(=O)N4CCCCC4)ccc3n2)cc1,-23.3%,-31.2%,-19.8%,?,.
COc1ccccc1C(=O)NC(CCSC)C(=O)N1CCC(Cc2ccccc2)CC1 (stereo unspecified),?,-18.4%,-7.3%,i,-59.6*
CC(C)(C)OC(=O)N1CCC(c2c(C(=O)Nc3ccc4c(c3)OCCO4)cnn2-c2ccccc2)CC1,?,.,2.1%,.,.
O=C(C1CC12CCN(Cc1cccc3cccnc13)CC2)N1CCN(Cc2cccs2)CC1 (stereo unspecified),.,.,.,i,.
COc1cc(/C=C2\SC(N)=NC2=O)cc(Cl)c1O,16.6%,.,-12.6%,?,7.8
CCN(c1ccccc1)c1nnc(NC(=O)Nc2ccc(C)cc2)s1,2.4%,.,-26.1%,.,.
